Here are results for 13 compounds from PubChem BioAssay.

The test system of assay [1] is Wnt5a (protein binding on small-molecule microarray). In words: small molecules binding Wnt5a protein – biophysical, small-molecule microarray, 635/667 nm fluorescence, primary screen (AID 1142).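 Note: fluorescence read at 667 nm with signal to noise per printed feature.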 Particulars: 635 nm fluorescence, higher = more signal.
Assay [2] in a line: ATP-based viability of Huh7 replicon cells – cell-based, CellTiter-Glo luminescence, basal, 48 h, cytotoxicity control for HCV replication inhibitor project, primary screen (AID 1143).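 Note: Huh7 hepatoma cells carrying a hepatitis C replication reporter with no stimulus; test concentration not given here.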 To be noted: higher = more signal, called active from +8 up or from −8 down.
Assay [3] is described as follows: Pseudomonas biofilm growth suppression – PAO1 strain, BacTiter-Glo luminescence, LB-PBS, primary screen (AID 1144). To be noted: P. aeruginosa PAO1 biofilm, 12 h, higher = more signal.
A short description of assay [4]: basal CRE-LacZ reporter activity in PC12 – cell-based, unstimulated, primary screen (AID 1145). To be noted: no forskolin, luminescence, 4.5 h, higher = more signal, called active from +8 up or from −8 down.
Assay [5] in a line: forskolin-driven CRE-LacZ activity in PC12 – cell-based, CRE-LacZ reporter, forskolin-stimulated, primary screen (AID 1146).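 Note: PC12 cells with 6xCRE LacZ reporter stimulated by forskolin 10 µM; beta-galactosidase reporter signal reflecting CREB driven transcription.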 To be noted: luminescence, 4.5 h, higher = more signal, called active from +8 up or from −8 down.
Assay [6] addresses Streptavidin (Streptomyces avidinii) (UniProt P22629). The assay is described as follows: compounds binding control protein streptavidin – biophysical, small-molecule microarray, 635/667 nm fluorescence, artefact control for SMM compound annotation, primary screen (AID 1147).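 Note: signal reflects streptavidin binding to arrayed compounds as a control protein.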 To be noted: higher = more signal.
Assay [7] in a line: probe aInhba binding on compound microarray – biochemical, small-molecule microarray, 635/667 nm fluorescence, primary screen (AID 1148).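 Note: score merges 667nm spot fluorescence with signal-to-noise for antibody binding to printed compounds.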 To be noted: higher = more signal.
In assay [8] the target is Torsin-1A (Homo sapiens) (UniProt O14656). The assay is described as follows: TOR1A wild-type binding on microarray – cell lysate, small-molecule microarray, lysate, 635/667 nm, primary screen (AID 1149). To be noted: COS7 hTOR1A-WT lysate, 635 nm fluorescence, higher = more signal.
Torsin-1A (Homo sapiens), sequence (O14656 whole entry, looked up): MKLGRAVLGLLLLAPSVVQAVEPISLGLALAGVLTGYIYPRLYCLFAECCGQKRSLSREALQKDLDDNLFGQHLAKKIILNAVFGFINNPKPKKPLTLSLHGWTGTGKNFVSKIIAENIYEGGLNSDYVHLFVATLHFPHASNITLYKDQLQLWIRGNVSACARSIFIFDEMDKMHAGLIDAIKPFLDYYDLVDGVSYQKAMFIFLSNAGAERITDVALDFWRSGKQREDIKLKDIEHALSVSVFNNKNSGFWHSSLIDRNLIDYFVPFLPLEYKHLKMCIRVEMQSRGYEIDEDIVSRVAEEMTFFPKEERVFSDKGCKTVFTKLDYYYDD
For assay [9] the target is unchanged. The assay is described as follows: torsin A mutant lysate binding on microarrays – cell lysate, small-molecule microarray, COS7 lysate, 635/667 nm fluorescence, primary screen (AID 1150).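 Note: score pools 667 nm emission and signal to noise measuring lysate protein binding.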 Particulars: COS7 hTOR1A mutant lysate, 635 nm fluorescence, higher = more signal.
In assay [10] the test system is Sonic hedgehog protein (Shh). In words: Sonic hedgehog microarray binding compounds – biochemical, small-molecule microarray, 635/667 nm fluorescence, primary screen (AID 1151).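 Note: Shh protein binding to compounds spotted on small-molecule microarray slides; score combines spot fluorescence intensity with signal-to-noise across triplicate slides.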 Particulars: 635 nm fluorescence, higher = more signal.

The structures appear in SMILES notation. Calls of active or inactive are those of the source. Unless noted, the rule behind the calls is not given here.

Streptavidin (Streptomyces avidinii), sequence (P22629 whole entry, looked up): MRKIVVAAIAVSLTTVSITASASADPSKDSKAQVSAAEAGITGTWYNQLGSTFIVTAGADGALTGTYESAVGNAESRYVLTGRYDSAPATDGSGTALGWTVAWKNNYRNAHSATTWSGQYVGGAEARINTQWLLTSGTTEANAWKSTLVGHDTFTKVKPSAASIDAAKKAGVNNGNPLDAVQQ

Turning to `COC(=O)[C@H](C)NC(=O)CCC1CC(OC(=O)NCCc2ccc(F)cc2)CC2(CCCC(COC(=O)NCCC(C)C)O2)O1` (stereo not given in full), the composite z-score in [1] is 0.255; in assay [6], 0.0943; in assay [7], 0.0047; with Torsin-1A (Homo sapiens) [8] it was -0.184; with Torsin-1A (Homo sapiens) [9], -0.0067; in [10], 1.22. For the same compound, the z-score in assay [2] is -0.872 (inactive); in assay [3], -1.41 (inactive); in [4], 0.109 (inactive); in [5] it was 0.283 (inactive).

`C=CC[C@@H]1C=C[C@H](ON=C(C)CCC(=O)OC[C@H]2O[C@H](c3ccccc3)C=C[C@@H]2Oc2ccc(OC)cc2)[C@@H](CO)O1`: the composite z-score in [1] is -0.278; in [6], -0.586; in assay [7], -0.128; in the assay with Torsin-1A (Homo sapiens) [8] it was -0.957; in the assay with Torsin-1A (Homo sapiens) [9], -0.587; in assay [10], -0.317. The z-score in assay [2] was -1.08 (inactive); in assay [3] it was -0.743 (inactive); in assay [4], -0.24 (inactive); in [5] it was -0.24 (inactive).

For the compound `CCc1cc2c(nc1CC)CCN(CCC(C)=NO[C@H](C)c1cn([C@H](CO)Cc3ccccc3)nn1)C2`, the composite z-score in [1] came to 0.167; in assay [6], 0.656; in assay [7], 0.173; in the assay with Torsin-1A (Homo sapiens) [8] it was 1.49; with Torsin-1A (Homo sapiens) [9], 0.978; in assay [10] it was 0.236. The z-score in assay [2] is -0.225 (inactive); in assay [3], -0.374 (inactive); in assay [4], 2.4 (inactive); in assay [5], 0.406 (inactive).

With `C#CCCCON=C1C[C@@H](O)[C@@H](O)[C@@H]2[C@@H]3C(=O)N(CCC(=O)OCC)C(=O)[C@@H]3CC[C@H]12`, the composite z-score in assay [1] is 0.104; in assay [6] it was 0.873; in [7], -0.0736; with Torsin-1A (Homo sapiens) [8] it was 0.0183; with Torsin-1A (Homo sapiens) [9], 0.36; in assay [10] it was 1.65. Besides, the z-score in [2] is -1.42 (inactive); in assay [3], 1.11 (inactive); in assay [4] it was -0.295 (inactive); in assay [5] it was 0.783 (inactive).

On to `O=C1[C@H]2[C@H]3[C@H](O)[C@H](O)CC(=NOC[C@@H](O)COCc4ccco4)[C@H]3CC[C@H]2C(=O)N1C[C@@H]1CCCO1`, for which the composite z-score in [1] is 0.228; in [6], -0.0239; in [7], -0.111; with Torsin-1A (Homo sapiens) [8] it was 3.31; with Torsin-1A (Homo sapiens) [9] it was 2.75; in assay [10], 0.793. The z-score is 0.208 (inactive) in assay [2], -0.136 (inactive) in [3], 0.424 (inactive) in [4] and 0.261 (inactive) in [5].

`COC(=O)NCC=Cc1nc(CCCO)co1`: the composite z-score in assay [1] is 0.134; in assay [6], 0.362; in assay [7], -0.353; in the assay with Torsin-1A (Homo sapiens) [8] it was 0.519; with Torsin-1A (Homo sapiens) [9] it was 0.802; in assay [10], 0.883. Also, the z-score in assay [2] was -0.068 (inactive); in [3], 0.633 (inactive); in assay [4], 0.286 (inactive); in [5], -0.0562 (inactive).

`CO[C@H]1COC(=O)CC=C[C@H](C)COC(=O)[C@@H](C)NC(=O)CC=C[C@@H]1C`: the composite z-score is 0.042 in assay [1]; 0.0677 in assay [6]; -0.25 in [7]; 2.78 with Torsin-1A (Homo sapiens) [8]; 2.8 with Torsin-1A (Homo sapiens) [9]; 2.08 in assay [10]. In addition, the z-score in [2] is -2.06 (inactive); in assay [3], -1.59 (inactive); in [4], -0.31 (inactive); in assay [5] it was -0.0543 (inactive).

As to `CCOC(=O)[C@H](Cc1ccccc1)NC(=O)CCC1CC(OC(=O)NCc2ccc3c(c2)OCO3)CC2(CCCC(COC(=O)NCCc3ccccc3OC)O2)O1` (stereo not given in full), the composite z-score was 0.296 in assay [1]; 1.19 in assay [6]; -0.0937 in assay [7]; 0.479 with Torsin-1A (Homo sapiens) [8]; 0.252 in the assay with Torsin-1A (Homo sapiens) [9]; 0.995 in [10]. Moreover, the z-score in assay [2] was -0.415 (inactive); in [3], 0.8 (inactive); in assay [4] it was 17.2 (active); in [5], 0.109 (inactive).

Consider `CO[C@H]1COC(=O)[C@H](C)NC(=O)CC=C[C@@H](C)[C@H](OC)COC(=O)[C@@H](OCc2ccccc2)C=C[C@@H]1C`, for which the composite z-score in assay [1] was -0.0911; in assay [6], -0.697; in assay [7] it was -0.0791; in the assay with Torsin-1A (Homo sapiens) [8], 0.57; with Torsin-1A (Homo sapiens) [9], -0.0163; in [10] it was 0.683. The z-score in assay [2] was 0.382 (inactive); in [3], 0.213 (inactive); in [4], 0.971 (inactive); in assay [5] it was -0.262 (inactive).

Turning to `COC(=O)CC=C[C@@H](C)[C@@H](C=NO[C@@H](C)c1cn([C@H](CO)Cc2ccccc2)nn1)NS(=O)(=O)c1ccc(C)cc1`, the composite z-score came out at 0.062 in assay [1]; 0.0525 in [6]; 0.0928 in assay [7]; 0.945 in the assay with Torsin-1A (Homo sapiens) [8]; 0.997 with Torsin-1A (Homo sapiens) [9]; 0.685 in assay [10]. Besides, the z-score in [2] is -0.35 (inactive); in assay [3] it was 0.606 (inactive); in assay [4] it was 3.99 (inactive); in [5], -0.0697 (inactive).

Regarding `CCOC(=O)[C@H](CC(C)C)NC(=O)CCC1CC(OC(=O)NCc2cccc3ccccc23)CC2(CCCC(COC(=O)NCCc3ccc(Cl)cc3)O2)O1` (stereo not given in full), the composite z-score is 0.0502 in [1]; 0.614 in [6]; -0.0987 in assay [7]; 0.549 with Torsin-1A (Homo sapiens) [8]; 0.372 with Torsin-1A (Homo sapiens) [9]; 0.728 in [10]. Moreover, the z-score is -0.933 (inactive) in assay [2], -1.39 (inactive) in assay [3], -0.707 (inactive) in assay [4] and -1.17 (inactive) in [5].

On to `CCOC(=O)CCN1C(=O)[C@H]2[C@H]3[C@H](O)[C@H](O)CC(=NOCc4ccccc4)[C@H]3CC[C@H]2C1=O`, for which the composite z-score was 0.14 in assay [1]; 0.758 in assay [6]; 0.0805 in assay [7]; -0.296 with Torsin-1A (Homo sapiens) [8]; -0.522 with Torsin-1A (Homo sapiens) [9]; -0.212 in assay [10]. For the same compound, the z-score in [2] was 0.223 (inactive); in assay [3], 1.14 (inactive); in [4], -0.295 (inactive); in [5], -0.21 (inactive).

For `CCCNC(=O)OC[C@H]1O[C@H](CCON=C(C)CCN2CCc3nc(CC)c(CC)cc3C2)C=C[C@@H]1Oc1ccc(OC)cc1`, the composite z-score was -0.0552 in assay [1]; 0.333 in [6]; -0.0405 in assay [7]; 0.686 with Torsin-1A (Homo sapiens) [8]; 0.481 in the assay with Torsin-1A (Homo sapiens) [9]; 0.391 in assay [10]. The z-score in assay [2] was -2.1 (inactive); in assay [3], -0.546 (inactive); in assay [4], 10.3 (active); in [5], 0.82 (inactive).
